# Whole data set: some 33,000 sequences, median “e-score” near -0.037, cut for the highest 2% near 0.34. The sample as a whole holds a higher share of the highest values than the screen did.
# Biological target: T1, GST-Rok (full length) (Bacillus subtilis subsp. subtilis str. …, UniProt O34857 1-191)
# T1 sequence: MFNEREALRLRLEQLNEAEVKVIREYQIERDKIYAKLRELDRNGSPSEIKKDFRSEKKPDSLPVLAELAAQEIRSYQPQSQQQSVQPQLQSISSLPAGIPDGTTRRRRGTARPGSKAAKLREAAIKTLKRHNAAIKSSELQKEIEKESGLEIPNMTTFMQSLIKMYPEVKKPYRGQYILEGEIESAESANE
# Experiment: protein binding microarray; Rok is a gene silencer of Bacillus subtilis; high values mean tight binding
# Details: protein: recombinant; tags: GST (pTH5325, pDEST15-Magic modified); dsDNA, one strand shown
# Outline: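 Each has a 25-mer constant primer and a 35-mer variable part from a de Bruijn sequence of order 10, covering every non-palindromic 8-mer at least 32 times (palindromic 16). Preference for each 8-mer is given as a rank-based, unitless enrichment score (E-score). Its range runs from 0.5 (most favored) to −0.5 (most disfavored).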
row,Sequence,binding signal
1,TACTATGA,0.228 E-score
2,TATAGATA,0.384 E-score
3,TACCTAAA,0.37 E-score
4,ACGGTAGC,0.139 E-score
5,TCCTACCA,0.175 E-score
6,GTAATAGA,0.257 E-score
7,ACAAGGAA,-0.0483 E-score
8,TATAACCA,0.27 E-score
9,CATATTAA,0.268 E-score
10,GTATTGTA,0.238 E-score
11,AGGTAGGC,-0.115 E-score
12,AATGGTAG,0.398 E-score
13,ACTGATAT,0.242 E-score
14,ACATTAAT,0.245 E-score
15,CCTCACAG,-0.0675 E-score
16,AGGCGCTA,-0.15 E-score
17,AAATAGCA,0.0964 E-score
18,ATTGTTTA,-0.087 E-score
19,CGATATTA,0.213 E-score
20,TATTAATA,0.368 E-score
21,AGAGCACA,-0.114 E-score
22,AGAACTAC,0.327 E-score
23,AAGTAGAT,0.374 E-score
24,TCCGGTAA,0.0305 E-score
25,ACGAACCA,0.000876 E-score

row,Sequence,binding signal
1,AATAAGAA,0.209 E-score
2,GAGTACTA,0.13 E-score
3,AAGTCGCC,-0.0852 E-score
4,AAACTCTC,0.106 E-score
5,AAGATTAG,0.197 E-score
6,CGTCTCTA,-0.15 E-score
7,CCGGTAAA,0.107 E-score
8,TGACTACA,0.197 E-score
9,CTATAGTC,0.096 E-score
10,ACTCTACC,-0.0638 E-score
11,GAATAGGC,-0.173 E-score
12,AATAATGG,0.103 E-score
13,CATTCTAC,0.407 E-score
14,AGTAGGAA,0.231 E-score
15,CACTGACA,-0.161 E-score
16,ATCCTATG,0.106 E-score
17,GTACCTAA,0.132 E-score
18,GATACCTA,0.34 E-score
19,CGTGGCTC,-0.0956 E-score
20,GATACATC,0.186 E-score
21,ACTACTCT,0.184 E-score
22,GACAACTA,0.333 E-score
23,ACGCTCCT,-0.000812 E-score
24,AATGTACA,0.347 E-score
25,CTCTCACA,-0.156 E-score

row,Sequence,binding signal
1,GCAATACA,0.115 E-score
2,CCTATCTC,0.168 E-score
3,CATATAGA,0.133 E-score
4,AGAAAACC,-0.176 E-score
5,AATAATAA,0.364 E-score
6,ATTACTCG,0.225 E-score
7,AATAATAC,0.332 E-score
8,CGACGTAC,-0.0209 E-score
9,CAATGGAG,-0.17 E-score
10,ACTAGTTA,0.44 E-score
11,TCATATAA,0.192 E-score
12,AATTTATA,0.435 E-score
13,GCGCATAC,0.0802 E-score
14,TCGGTGAA,-0.0505 E-score
15,ATTTTACG,0.219 E-score
16,TCAAGTAA,0.154 E-score
17,GCGCTTCA,-0.0884 E-score
18,AATATATA,0.469 E-score
19,ATTAGTAA,0.314 E-score
20,TCCAGAAA,-0.00865 E-score
21,TCCTTAAA,-0.0816 E-score
22,ATAGCTAG,0.273 E-score
23,ATCTACGG,0.158 E-score
24,ACAGTAAC,0.293 E-score
25,ATACTAAA,0.391 E-score

row,Sequence,binding signal
1,AGATAGCG,0.22 E-score
2,AGACCGTC,-0.193 E-score
3,GAAATGCA,-0.095 E-score
4,CACCGGTA,0.056 E-score
5,GACTATTA,0.157 E-score
6,CTTAACTA,0.313 E-score
7,CTGGAAAG,-0.166 E-score
8,GTGTACAA,0.167 E-score
9,ACCTACCA,0.248 E-score
10,ACTTGTAA,0.168 E-score
11,CAGCTGTA,0.0605 E-score
12,ACTTTCTA,0.386 E-score
13,ACTAGAAA,0.344 E-score
14,AATAGTAG,0.469 E-score
15,AACAGTAA,0.294 E-score
16,ATGTAAAC,0.0692 E-score
17,GCGTATCA,0.0845 E-score
18,GTACATTA,0.262 E-score
19,ATACGGTA,0.348 E-score
20,AGCACTAA,-0.126 E-score
21,ATAATTAG,0.317 E-score
22,CTGTATAA,0.265 E-score
23,AAATTATT,0.296 E-score
24,AATATTCT,0.338 E-score
25,AGATATCC,-0.0591 E-score

row,Sequence,binding signal
1,GCAATCTA,0.361 E-score
2,TAGTCTGA,0.148 E-score
3,AATTGTGG,-0.0645 E-score
4,CTCTAGAC,-0.099 E-score
5,GCAAAAAC,0.0325 E-score
6,AAATAATA,0.312 E-score
7,AACAAACA,0.0686 E-score
8,AGTACTAT,0.388 E-score
9,AGTAAGGA,-0.0123 E-score
10,AAGTATAC,0.251 E-score
11,CATACAAA,0.288 E-score
12,AGTGTTAG,0.118 E-score
13,CTTCGAAA,-0.139 E-score
14,AATATTAT,0.208 E-score
15,CCTAATTA,0.228 E-score
16,AAAATATG,0.278 E-score
17,AATCAATA,0.296 E-score
18,GGTAGTTA,0.413 E-score
19,ACTAGACC,-0.00464 E-score
20,AAACTAAG,0.345 E-score
21,AAAGCCGG,-0.147 E-score
22,ATTTACTA,0.459 E-score
23,GCATTTAA,0.115 E-score
24,GTATGTGA,0.247 E-score
25,CAGGGTTC,-0.172 E-score

row,Sequence,binding signal
1,TAGTACTA,0.44 E-score
2,CGTAGAAA,0.359 E-score
3,ATACCTAT,0.333 E-score
4,CCTATCTA,0.34 E-score
5,CATACTAG,0.312 E-score
6,AAAGTCGC,0.0343 E-score
7,CCGGTATA,-0.0189 E-score
8,CAACGACG,-0.1 E-score
9,ACCGCCAC,-0.135 E-score
10,TATGTCGA,0.132 E-score
11,AGGCAACG,-0.102 E-score
12,ACTTACAA,0.176 E-score
13,GTAACTCA,0.22 E-score
14,CTGTAGAA,0.345 E-score
15,CCACCTAA,-0.104 E-score
16,AGATATCA,0.127 E-score
17,ACTACTGA,0.323 E-score
18,CGTATTTA,0.261 E-score
19,ACTATCAA,0.337 E-score
20,TCGGTAAA,0.136 E-score
21,GCCGCATA,-0.186 E-score
22,CAAATTAG,0.21 E-score
23,GCAAACTA,0.386 E-score
24,AAACATTT,0.0971 E-score
25,AAATAGCT,0.379 E-score

row,Sequence,binding signal
1,CAATAATA,0.352 E-score
2,AGGTCTGG,-0.0443 E-score
3,GAGCTAAC,0.0297 E-score
4,AACTAAAA,0.345 E-score
5,CCCGTTTC,-0.0198 E-score
6,TACTAATA,0.346 E-score
7,ATATCTAC,0.393 E-score
8,ATACCGAG,0.116 E-score
9,AGTATTAA,0.29 E-score
10,CTAATGAC,-0.05 E-score
11,GTAGAAAC,0.427 E-score
12,GTCAAAAC,0.00409 E-score
13,ATAGGTCC,0.123 E-score
14,TATACTAA,0.364 E-score
15,CTATTATA,0.366 E-score
16,ACTTTTAC,0.224 E-score
17,CAGTTTCA,-0.0996 E-score
18,ACCGAGCA,-0.0882 E-score
19,GCTATTAC,0.269 E-score
20,AGTCTGAC,-0.198 E-score
21,AGATATCT,0.399 E-score
22,GCGGTAGC,0.0476 E-score
23,AAACATAG,0.247 E-score
24,AGTGACAG,-0.0878 E-score
25,GATATTAA,0.365 E-score

# — PMC6212790, “How bacterial xenogeneic silencer rok distinguishes foreign from self DNA in its resident genome”
